PubChem BioAssay
Unmarked numbers belong to inactive results. No rule for the calls is given here.

assay: compounds altering Cy5-DNA-NS3h complex signal – biochemical, LOPAC1280, artefact control for HCV NS3 helicase inhibitor project (AID 687037); settings: Cy5-DNA-NS3h complex fluorescence interference counterscreen

SMILES | fluorescence ratio (interference)
O=c1[nH]cc(F)c(=O)[nH]1 | 1
CCc1cccc2c3c([nH]c12)C(CC)(CC(=O)O)OCC3 (stereo unspecified) | 1
Nc1ncn([C@@H]2O[C@H](CO)[C@@H](O)[C@H]2O)c(=O)n1 | 0.9
Cc1ccccc1C(OCCN(C)C)c1ccccc1 (stereo unspecified) | 0.9
NC(=O)c1cnccn1 | 1
OCCN1CCN(CCCN2c3ccccc3Sc3ccc(C(F)(F)F)cc32)CC1 | 0.9
COc1cc2nc(N(C)CCCNC(=O)C3CCCO3)nc(N)c2cc1OC (stereo unspecified) | 1
Cn1cnc([N+](=O)[O-])c1Sc1ncnc2nc[nH]c12 | 1
CCCNCC(O)COc1ccccc1C(=O)CCc1ccccc1 (stereo unspecified) | 1
Clc1ccc2c(c1)C(N1CCNCC1)=Nc1ccccc1O2 | 1
NS(=O)(=O)c1cc2c(cc1Cl)NC=NS2(=O)=O | 0.9
